According to PubChem BioAssay:
Calls of active or inactive are those of the source. Unless noted, how the calls were made is not given here.

Columns and labels:
[1] = compounds binding Alexa647 anti-His antibody – biochemical, small-molecule microarray, 635 nm fluorescence, artefact control for SMM control protein annotation, primary screen (AID 1128); conditions: higher = more signal;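 further: score merges feature fluorescence with signal-to-noise for each printed compound spot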
[2] = test system: Human papillomavirus type 1a E7 protein (residues 1-88); assay: HPV1a E7 small-molecule binders, primary screen, biochemical, small-molecule microarray, residues 1-88, 635 nm (AID 1129); conditions: small-molecule microarray binding, fluorescence 635 nm; higher = more signal
[3] = molecular target: Focal adhesion kinase 1 (Homo sapiens) (UniProt Q05397); assay: PTK2 protein binding on printed compound slides – biochemical, small-molecule microarray, 635/667 nm fluorescence, BSA, DTT, primary screen (AID 1130); conditions: 635 nm fluorescence, higher = more signal;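 further: composite of spot emission at 667 nm and signal to noise over triplicate slides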
Sequence of Focal adhesion kinase 1 (Homo sapiens) (Q05397 whole entry, looked up): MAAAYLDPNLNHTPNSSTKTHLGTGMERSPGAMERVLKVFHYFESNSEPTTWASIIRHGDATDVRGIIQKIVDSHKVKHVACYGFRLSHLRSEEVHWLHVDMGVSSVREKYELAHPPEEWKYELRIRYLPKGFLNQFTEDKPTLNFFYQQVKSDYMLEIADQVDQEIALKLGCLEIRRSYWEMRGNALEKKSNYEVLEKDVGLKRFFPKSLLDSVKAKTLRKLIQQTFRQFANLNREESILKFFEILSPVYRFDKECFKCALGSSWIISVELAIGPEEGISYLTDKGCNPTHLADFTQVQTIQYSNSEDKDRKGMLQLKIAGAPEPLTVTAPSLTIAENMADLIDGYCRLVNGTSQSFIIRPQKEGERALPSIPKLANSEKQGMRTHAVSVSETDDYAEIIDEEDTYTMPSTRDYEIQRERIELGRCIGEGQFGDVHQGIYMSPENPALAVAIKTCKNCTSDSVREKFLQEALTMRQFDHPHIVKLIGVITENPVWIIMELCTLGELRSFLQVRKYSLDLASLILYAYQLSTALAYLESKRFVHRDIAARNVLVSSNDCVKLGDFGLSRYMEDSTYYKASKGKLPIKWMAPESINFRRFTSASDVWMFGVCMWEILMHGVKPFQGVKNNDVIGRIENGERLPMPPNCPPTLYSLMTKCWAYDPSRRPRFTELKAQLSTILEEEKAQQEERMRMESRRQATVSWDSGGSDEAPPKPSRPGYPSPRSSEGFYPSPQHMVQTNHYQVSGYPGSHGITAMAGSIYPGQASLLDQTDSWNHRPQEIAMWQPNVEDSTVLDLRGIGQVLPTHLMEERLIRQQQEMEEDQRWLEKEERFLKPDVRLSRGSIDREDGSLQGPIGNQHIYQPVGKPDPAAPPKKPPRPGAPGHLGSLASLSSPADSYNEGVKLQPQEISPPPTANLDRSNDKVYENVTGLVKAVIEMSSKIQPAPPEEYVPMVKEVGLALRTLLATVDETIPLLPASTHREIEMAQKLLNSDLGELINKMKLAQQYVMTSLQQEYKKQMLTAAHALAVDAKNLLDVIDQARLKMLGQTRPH

[4] = test system: Fibrinogen (Alexa647-labelled); assay: Alexa647-fibrinogen binding to printed small molecules – biochemical, small-molecule microarray, 635/667 nm fluorescence, artefact control for SMM control-protein annotation, profiling panel (AID 1131); conditions: fibrinogen-A647 binding fluorescence, higher = more signal;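 further: z-score merges 667 nm fluorescence with per-spot signal-to-noise over triplicate slides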
[5] = molecular target: Follistatin (Homo sapiens) (UniProt P19883); assay: FST protein binding to printed compounds – biochemical, small-molecule microarray, 635/667 nm fluorescence, primary screen (AID 1132); conditions: 635 nm fluorescence, higher = more signal
Sequence of Follistatin (Homo sapiens) (P19883 whole entry, looked up): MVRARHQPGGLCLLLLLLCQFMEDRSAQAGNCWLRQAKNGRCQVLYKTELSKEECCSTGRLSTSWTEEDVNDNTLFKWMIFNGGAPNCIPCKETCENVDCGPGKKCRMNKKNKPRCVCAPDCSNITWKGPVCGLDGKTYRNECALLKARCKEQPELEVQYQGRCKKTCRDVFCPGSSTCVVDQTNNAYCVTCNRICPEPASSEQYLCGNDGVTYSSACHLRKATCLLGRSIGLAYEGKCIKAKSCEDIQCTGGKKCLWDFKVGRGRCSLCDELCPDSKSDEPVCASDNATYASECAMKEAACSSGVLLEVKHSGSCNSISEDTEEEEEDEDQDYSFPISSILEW

[6] = molecular target: Fibroblast growth factor 2 (Homo sapiens) (UniProt P09038); assay: basic fibroblast growth factor binding to printed compounds – biochemical, small-molecule microarray, 635/667 nm fluorescence, primary screen (AID 1133); conditions: FGF2, fluorescence 635/667, higher = more signal
Sequence of Fibroblast growth factor 2 (Homo sapiens) (P09038 whole entry, looked up): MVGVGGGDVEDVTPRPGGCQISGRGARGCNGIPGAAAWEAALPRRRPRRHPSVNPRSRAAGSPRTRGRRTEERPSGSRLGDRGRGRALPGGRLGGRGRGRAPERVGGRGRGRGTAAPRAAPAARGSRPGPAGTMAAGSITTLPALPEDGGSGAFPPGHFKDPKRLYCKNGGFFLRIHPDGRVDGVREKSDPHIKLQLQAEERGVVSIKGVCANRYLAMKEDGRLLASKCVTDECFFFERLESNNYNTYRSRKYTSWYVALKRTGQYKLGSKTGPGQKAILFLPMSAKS

[7] = JC-1 mitochondrial potential readout, lung cancer cells – cell-based, A549, JC-1 fluorescence, basal, 24 h, 100 nL, profiling panel (AID 1138); conditions: higher = more signal;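 further: A549 lung adenocarcinoma cells under basal conditions with no added stimulus; test concentration not given here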
[8] = test system: Lefty1; assay: Lefty1 protein binding to printed compounds – biochemical, small-molecule microarray, 635/667 nm fluorescence, primary screen (AID 1139); conditions: fluorescence 635/667, higher = more signal
[9] = test system: wheat germ agglutinin (Triticum aestivum), Alexa647-labelled; assay: Alexa647-WGA lectin binding to printed small molecules – biochemical, small-molecule microarray, 635/667 nm fluorescence, artefact control for SMM control-protein annotation, profiling panel (AID 1140); conditions: WGA-A647 binding, 635 nm fluorescence, higher = more signal;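 further: score merges 667 nm feature emission with signal to noise over triplicate slides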
[10] = molecular target: Luciferin 4-monooxygenase (Photinus pyralis) (UniProt P08659); assay: inhibition of purified Photinus pyralis luciferase – biochemical, luminescence, purified enzyme, 2006 set, primary screen (AID 1141); conditions: purified firefly luciferase, SteadyGlo luminescence, 30 min; higher = more signal, called active from +8 up or from −8 down;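 further: cell-free assay with purified firefly luciferase at 100 ng per well in PBS; test concentration not given here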
Sequence of Luciferin 4-monooxygenase (Photinus pyralis) (P08659 whole entry, looked up): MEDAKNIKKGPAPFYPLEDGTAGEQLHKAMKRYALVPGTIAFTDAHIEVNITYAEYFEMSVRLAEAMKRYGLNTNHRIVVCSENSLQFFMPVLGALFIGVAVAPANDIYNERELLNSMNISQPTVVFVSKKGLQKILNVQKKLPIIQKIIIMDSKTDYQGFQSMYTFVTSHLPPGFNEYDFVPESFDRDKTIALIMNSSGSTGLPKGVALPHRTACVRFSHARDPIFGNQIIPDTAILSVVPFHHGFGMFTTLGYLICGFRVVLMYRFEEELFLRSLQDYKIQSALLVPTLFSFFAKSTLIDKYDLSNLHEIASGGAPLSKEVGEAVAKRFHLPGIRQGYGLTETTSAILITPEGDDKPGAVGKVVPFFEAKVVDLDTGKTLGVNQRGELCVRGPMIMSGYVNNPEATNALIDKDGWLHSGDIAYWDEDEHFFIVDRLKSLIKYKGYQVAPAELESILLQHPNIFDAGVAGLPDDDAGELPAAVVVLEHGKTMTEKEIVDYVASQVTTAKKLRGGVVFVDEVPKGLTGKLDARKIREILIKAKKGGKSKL

[11] = test system: Wnt5a (protein binding on small-molecule microarray); assay: small molecules binding Wnt5a protein – biophysical, small-molecule microarray, 635/667 nm fluorescence, primary screen (AID 1142); conditions: 635 nm fluorescence, higher = more signal;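 further: fluorescence read at 667 nm with signal to noise per printed feature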
[12] = ATP-based viability of Huh7 replicon cells – cell-based, CellTiter-Glo luminescence, basal, 48 h, cytotoxicity control for HCV replication inhibitor project, primary screen (AID 1143); conditions: higher = more signal, called active from +8 up or from −8 down;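 further: Huh7 hepatoma cells carrying a hepatitis C replication reporter with no stimulus; test concentration not given here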
[13] = Pseudomonas biofilm growth suppression – PAO1 strain, BacTiter-Glo luminescence, LB-PBS, primary screen (AID 1144); conditions: P. aeruginosa PAO1 biofilm, 12 h, higher = more signal
[14] = basal CRE-LacZ reporter activity in PC12 – cell-based, unstimulated, primary screen (AID 1145); conditions: no forskolin, luminescence, 4.5 h, higher = more signal, called active from +8 up or from −8 down
[15] = forskolin-driven CRE-LacZ activity in PC12 – cell-based, CRE-LacZ reporter, forskolin-stimulated, primary screen (AID 1146); conditions: luminescence, 4.5 h, higher = more signal, called active from +8 up or from −8 down;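 further: PC12 cells with 6xCRE LacZ reporter stimulated by forskolin 10 µM; beta-galactosidase reporter signal reflecting CREB driven transcription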
[16] = molecular target: Streptavidin (Streptomyces avidinii) (UniProt P22629); assay: compounds binding control protein streptavidin – biophysical, small-molecule microarray, 635/667 nm fluorescence, artefact control for SMM compound annotation, primary screen (AID 1147); conditions: higher = more signal;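 further: signal reflects streptavidin binding to arrayed compounds as a control protein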
Sequence of Streptavidin (Streptomyces avidinii) (P22629 whole entry, looked up): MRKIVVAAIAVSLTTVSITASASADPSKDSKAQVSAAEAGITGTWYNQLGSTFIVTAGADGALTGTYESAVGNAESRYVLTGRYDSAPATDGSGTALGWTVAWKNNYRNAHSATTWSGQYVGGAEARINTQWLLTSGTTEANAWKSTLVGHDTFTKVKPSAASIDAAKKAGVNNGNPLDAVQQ

[17] = probe aInhba binding on compound microarray – biochemical, small-molecule microarray, 635/667 nm fluorescence, primary screen (AID 1148); conditions: higher = more signal;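 further: score merges 667nm spot fluorescence with signal-to-noise for antibody binding to printed compounds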
[18] = molecular target: Torsin-1A (Homo sapiens) (UniProt O14656); assay: TOR1A wild-type binding on microarray – cell lysate, small-molecule microarray, lysate, 635/667 nm, primary screen (AID 1149); conditions: COS7 hTOR1A-WT lysate, 635 nm fluorescence, higher = more signal
Sequence of Torsin-1A (Homo sapiens) (O14656 whole entry, looked up): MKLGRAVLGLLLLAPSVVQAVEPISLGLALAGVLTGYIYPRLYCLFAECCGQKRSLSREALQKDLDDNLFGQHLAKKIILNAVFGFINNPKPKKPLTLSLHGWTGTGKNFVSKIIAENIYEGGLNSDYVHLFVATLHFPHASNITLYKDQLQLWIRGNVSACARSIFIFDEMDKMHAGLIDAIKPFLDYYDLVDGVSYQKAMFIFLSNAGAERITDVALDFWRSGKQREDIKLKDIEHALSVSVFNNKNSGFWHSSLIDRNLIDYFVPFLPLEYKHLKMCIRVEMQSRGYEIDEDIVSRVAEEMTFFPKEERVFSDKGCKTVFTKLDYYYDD

[19] = molecular target: Torsin-1A (Homo sapiens) (UniProt O14656); assay: torsin A mutant lysate binding on microarrays – cell lysate, small-molecule microarray, COS7 lysate, 635/667 nm fluorescence, primary screen (AID 1150); conditions: COS7 hTOR1A mutant lysate, 635 nm fluorescence, higher = more signal;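 further: score pools 667 nm emission and signal to noise measuring lysate protein binding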
[20] = test system: Sonic hedgehog protein (Shh); assay: Sonic hedgehog microarray binding compounds – biochemical, small-molecule microarray, 635/667 nm fluorescence, primary screen (AID 1151); conditions: 635 nm fluorescence, higher = more signal;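 further: Shh protein binding to compounds spotted on small-molecule microarray slides; score combines spot fluorescence intensity with signal-to-noise across triplicate slides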

Row | Structure (SMILES) | composite z-score [1] | composite z-score [2] | composite z-score [3] | composite z-score [4] | composite z-score [5] | composite z-score [6] | z-score [7] | composite z-score [8] | composite z-score [9] | z-score [10] | composite z-score [11] | z-score [12] | z-score [13] | z-score [14] | z-score [15] | composite z-score [16] | composite z-score [17] | composite z-score [18] | composite z-score [19] | composite z-score [20]
1 | CO[C@@H]1COC(=O)[C@H](CCSC)NC(=O)CC=C[C@@H](C)COC(=O)[C@H](C)NC(=O)CC=C[C@H]1C | -0.229 | 0.255 | -0.342 | -0.433 | 0.96 | 1.62 | 0.812 | 1.2 | -0.543 | -1.2 (inactive) | 0.312 | 0.208 (inactive) | 0.0303 (inactive) | 1.97 (inactive) | -0.306 (inactive) | -0.793 | -0.103 | 1.49 | 0.152 | 1.46
2 | COC(=O)CC=C[C@@H](C)[C@@H]1C=C[C@H](O)[C@@H](CO)O1 | -0.29 | 0.392 | -0.281 | 0.201 | 1.04 | 0.413 | 0.204 | 0.767 | -0.375 | -0.203 (inactive) | -0.27 | 0.362 (inactive) | -0.159 (inactive) | 0.648 (inactive) | 1.03 (inactive) | 0.89 | -0.163 | 0.473 | 0.448 | 0.495
3 | CCOC(=O)[C@H](CC(C)C)NC(=O)CCC1CC(OC(=O)NCc2cccc3ccccc23)CC2(CCCC(COC(=O)NCCOc3ccccc3)O2)O1 (stereo not given in full) | 0.907 | 1.15 | 0.0968 | 0.959 | 0.776 | 0.373 | 1.07 | 0.741 | 0.537 | 0.546 (inactive) | 0.746 | -0.248 (inactive) | -0.477 (inactive) | -0.526 (inactive) | -0.519 (inactive) | 0.628 | 0.0248 | 0.236 | 0.117 | 0.805
4 | COc1ccc(COC(=O)NN=C2C[C@@H](O)[C@@H](O)[C@@H]3[C@@H]4C(=O)N(C5CCCCC5)C(=O)[C@@H]4CC[C@H]23)cc1 | -0.823 | -0.552 | -0.497 | -0.439 | -1.72 | -1.04 | 0.195 | -1.42 | 0.778 | -0.224 (inactive) | -0.244 | -0.146 (inactive) | 0.345 (inactive) | 1.61 (inactive) | -0.0264 (inactive) | -0.332 | -0.337 | -0.0324 | 0.408 | -1.61
5 | CC(=O)OC[C@H]1O[C@@H](ON=C(C)CCN2CCCc3nc(C)c(C)cc32)[C@H](OC(C)=O)[C@@H](OC(C)=O)[C@@H]1OC(C)=O | 0.269 | 1.15 | 0.36 | 0.602 | 0.881 | 0.664 | -1.13 | 0.889 | 0.476 | 0.788 (inactive) | 0.237 | -2.36 (inactive) | -0.731 (inactive) | 1.89 (inactive) | -0.112 (inactive) | 0.345 | -0.0626 | -0.164 | 0.604 | 1.06
6 | CCOC(=O)[C@H](Cc1ccccc1)NC(=O)CCC1CC(OC(=O)NCc2cccc3ccccc23)CC2(CCCC(COC(=O)NCc3ccccc3)O2)O1 (stereo not given in full) | -0.198 | 0.3 | 0.172 | 0.0039 | 0.449 | 0.348 | -0.133 | 0.401 | -0.0623 | 0.877 (inactive) | 0.0636 | -5.15 (inactive) | -1.29 (inactive) | -0.977 (inactive) | 2.01 (inactive) | 0.376 | -0.0259 | -0.347 | 0.0167 | 0.58
7 | CCOC(=O)[C@H](Cc1ccccc1)NC(=O)CCC1CC(OC(=O)NCc2cccc3ccccc23)CC2(CCCC(COC(=O)NCC(c3ccccc3)c3ccccc3)O2)O1 (stereo not given in full) | 1.06 | 0.455 | 0.384 | 0.853 | 0.411 | 0.39 | -0.243 | 0.589 | -0.0722 | 0.611 (inactive) | 0.177 | -1.43 (inactive) | -0.873 (inactive) | 0.286 (inactive) | 0.155 (inactive) | 0.164 | -0.154 | 0.45 | 0.0748 | 0.613
8 | C#CCCCON=C1C[C@@H](O)[C@@H](O)[C@@H]2[C@@H]3C(=O)N(CC)C(=O)[C@@H]3CC[C@@H]12 | 0.399 | 0.63 | -0.229 | 0.0609 | 0.759 | 0.672 | -0.39 | 0.289 | -0.0002 | 0.194 (inactive) | -0.0855 | 0.0213 (inactive) | -0.327 (inactive) | -0.116 (inactive) | -0.14 (inactive) | -0.0757 | -0.181 | 0.787 | 0.555 | 1.2
9 | CCOC(=O)[C@H](Cc1ccccc1)NC(=O)CCC1CC(OC(=O)NCc2cccc3ccccc23)CC2(CCCC(COC(=O)NCc3cccc(C(F)(F)F)c3)O2)O1 (stereo not given in full) | 0.419 | 0.565 | 0.219 | 0.193 | -0.0637 | 0.0858 | 1.94 | 0.0217 | 0.0961 | -0.114 (inactive) | -0.0693 | -0.816 (inactive) | -0.641 (inactive) | 4.81 (inactive) | -0.0734 (inactive) | 0.339 | -0.0375 | -0.347 | -0.385 | 0.0624
10 | C[C@@H]1NC(=O)[C@@H](C)COC(=O)[C@H](C)NC(=O)[C@@H](C)COC1=O | 1.08 | 0.922 | 0.0556 | -0.0769 | 0.172 | 1.21 | -0.323 | 0.389 | -0.137 | 0.254 (inactive) | 0.192 | -3.21 (inactive) | -0.906 (inactive) | 0.427 (inactive) | -0.105 (inactive) | -0.335 | -0.0791 | 0.179 | -0.231 | 0.234
